Screening data deposited in PubChem BioAssay by National Center for Advancing Translational Sciences (NCATS).
An excerpt weighted towards active compounds, which were near 19% of everything screened.
TDP1 cell CPT – qHTS for Inhibitors of human tyrosyl-DNA phosphodiesterase 1 (TDP1): qHTS in cells in presence of CPT | AID 686979, 2013 | 12% of 420,000 active | chicken DT40 Tdp1-/-;hTDP1 cells + 20 nM CPT, ATP luminescence, 48 h | Potency, µM (titrated, usually from 46.2 µM), without a hit: at the top dose activity change, negative = growth inhibition, most hits filed as inhibitors; also: potency is read from the fitted curve at half-maximal effect; nearly all actives have a fitted effect of over 55% in size
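Chicken DT40 Tdp1-/- cells complemented with human TDP1, 400 cells/well, exposed to compounds plus 20 nM camptothecin for at least 48 h at 37 C; viability read as ATP content by CellTiter-Glo luminescence.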
ELG1 repair inh – qHTS screen for small molecules that inhibit ELG1-dependent DNA repair in human embryonic kidney (HEK293T) cells expressing luciferase-tagged ELG1; HEK293T ELG1-luciferase reporter, luminescence, 16 h; DNA damage induced by 5-fluorouridine; Potency, µM (doses to about 46.1 µM), for inactives: at the highest dose activity change, negative = inhibition, actives largely listed as inhibitors; 2.3% of 330,000 active; also: potency is read from the fitted curve at half-maximal effect; nearly all actives have a fitted effect of over 55% in size
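5-Fluorouridine DNA damage + compound/DMSO, 2,000 cells/well, 16 h, 37 °C/5% CO2. ONE-Glo, 30 min RT, luminescence. Readout = decrease in reporter signal.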
HT1080 IDH1KD tx – qHTS for induction of synthetic lethality in tumor cells producing 2HG: qHTS for the HT-1080-IDH1KD cell line | 2% of 360,000 active | HT-1080 IDH1 knockdown viability, ATP luminescence, 48 h | Potency, µM (doses to about 46.1 µM), for the others: top-dose activity, negative = toxicity, actives largely listed as cytotoxic;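 also: potency is read from the fitted curve at half-maximal effect; 0% = DMSO wells and -100% = cell-free medium wells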
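Assay cells: HT-1080 with IDH1 knockdown, 750 per well, RPMI/5% FBS. Exposure: 48 h at 37 °C following 2 h pre-incubation. Read: CellTiter-Glo luminescence; fitted concentration-response, curve class assigned.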
HT1080NT lethal – qHTS for induction of synthetic lethality in tumor cells producing 2HG: qHTS for the HT-1080-NT fibrosarcoma cell line; HT-1080-NT fibrosarcoma viability, CellTiter-Glo ATP luminescence, 48 h; Potency, µM (titrated, usually from 46.1 µM), inactives show at the top dose activity, negative = less viability, most hits filed as cytotoxic; 1.6% of 360,000 active;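 also: NT is the 2HG producing partner of a matched IDH1 knockdown line; potency is read from the fitted curve at half-maximal effect; 0% = DMSO-treated cells and -100% = media-only wells without cells; nearly all actives have a fitted effect of over 55% in size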
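A 48-hour cytotoxicity screen used HT-1080-NT cells plated 2 hours before compound delivery. ATP-based CellTiter-Glo luminescence measured viability, normalized to DMSO and no-cell controls.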
DT40 TDP1 no CPT – qHTS for Inhibitors of human tyrosyl-DNA phosphodiesterase 1 (TDP1): qHTS in cells in absence of CPT; DT40 Tdp1-/- hTDP1 cells, no CPT, ATP luminescence, 48 h; 15% of 420,000 active; AID 686978, 2013; Potency, µM (highest dose often 46.2 µM), for the others: at the highest dose activity change, negative = growth inhibition, hits mostly inhibitors; also: potency is read from the fitted curve at half-maximal effect; nearly all actives have a fitted effect of over 55% in size
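Camptothecin absent (DMSO only). Human TDP1-complemented DT40 knockout cells, 400 cells/well, 37 °C for minimum 48 hr; ATP measured via CellTiter-Glo, 30 min dark incubation, luminescence.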
IL1B secr inh – qHTS for Inhibitors of Inflammasome Signaling: IL-1-beta AlphaLISA Primary Screen; THP-1 LPS/ATP IL-1B secretion, AlphaLISA, 16 h; stronger effect = lower value; activity change, % at 57.5 µM; 4.7% of 360,000 active; AID 743279, 2014; in the data active = activity change below about -50%; inconclusive = mostly about -30% to -49%
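Secreted IL-1B measured by AlphaLISA bead assay after 16 h compound exposure of THP-1 cells; compounds (final up to 57.5 uM) added 1 h before LPS (250 ng/mL) and ATP (1.25 mM) stimulation; lower signal means less secretion.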
* marks the source's active call; other numbers are inactive results; ? = inconclusive; / = no result shown; [ ] = another dose, or the depositor's remark. Unless noted, calls follow the shape of the dose curve; as a rule, active = well fitted curve in the direction sought with a large enough effect; inconclusive = small, poorly fitted or top-dose-only effect, or another doubt; inactive = no such curve, though single readings can be large; an effect the other way counts as inactive or inconclusive. Unless noted, % is scaled to controls: 0 for no effect and ±100 for the full control effect.

SMILES	TDP1 cell CPT	ELG1 repair inh	HT1080 IDH1KD tx	HT1080NT lethal	DT40 TDP1 no CPT	IL1B secr inh
CC(C)NC(=O)N1CC(c2ccccc2)C(c2ccc(Cl)cc2)=N1 (centres undefined)	12µM*	-24%	-2%	-5%	18µM*	5
CC(Oc1cccc(F)c1)c1ccnc2nc(/N=C/N(C)C)nn12 (centres undefined)	?	-8%	2%	-10%	?	2
N#CC1=C(N)NC(SCc2ccc(Br)cc2)=C(C#N)C12CCCCC2	?	?	1%	2%	?	-10
CC(C)Oc1ccc(CNC(=O)c2ccc(NC(=O)N3CC(C)Sc4ccccc43)cc2)cc1 (centres undefined)	21µM*	/	/	/	-106%	/
CC1Cc2ccccc2N1C(=O)COC(=O)c1c2c(nc3ccccc13)CCCCC2 (centres undefined)	8.2µM*	13µM*	-26%	-25%	12µM*	?
CCc1cc2c(CN(C)Cc3ccccc3F)cc(=O)oc2cc1O	?	-17%	?	?	15µM*	13
Cn1nc(C(=O)NNC(=O)C(CCC(N)=O)NS(=O)(=O)c2ccc(Cl)cc2)c2ccccc2c1=O (centres undefined)	-1%	?	3%	10%	1%	2
COCCn1c(Cc2ccccc2)nnc1SCc1nc2ccccc2c(=O)[nH]1	?	-10%	-1%	1%	16µM*	19
COc1cc(C2c3c(-c4ccccc4O)n[nH]c3C(=O)N2CCO)ccc1OCc1ccccc1 (centres undefined)	-28%	/	/	/	26µM*	/
CSc1nc2n(n1)C(c1cccs1)C1=C(CCCC1=O)N2 (centres undefined)	5%	8%	3%	5%	-4%	15
